# High-throughput results: PubChem, National Center for Advancing Translational Sciences (NCATS)
# An excerpt weighted towards active compounds, which were near 3.8% of everything screened.
# HT1080 IDH1KD tx – qHTS for induction of synthetic lethality in tumor cells producing 2HG: qHTS for the HT-1080-IDH1KD cell line. HT-1080 IDH1 knockdown viability, ATP luminescence, 48 h. Potency, µM (doses to about 46.1 µM), for inactives: top-dose activity, negative = toxicity, hits mostly cytotoxic. hit rate 2% among 360,000. AID 686971, 2013;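 also: 0% = DMSO wells and -100% = cell-free medium wells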
#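 IDH1KD HT-1080 cells, 750/well, RPMI + 5% FBS; compound pinned after 2 h settling; 48 h, 37 °C; CellTiter-Glo luminescence; % activity normalised to DMSO and no-cell wells; curves fitted, classed by r2 and efficacy.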
# TGFb SMAD3 inh – qHTS for Inhibitors of TGF-b; HepG2 CAGA-GFP TGF-b/SMAD3 reporter, GFP fluorescence, 18 h; TGF-beta stimulated, 500 pg/mL final; Potency, µM (doses to about 46.1 µM), inactives show at the top dose activity, negative = inhibition, hits mostly inhibitors; hit rate 1.2% among 410,000; also: % is scaled to controls: 0 for no effect and ±100 for the full control effect; nearly all actives have a fitted effect of over 65% in size
#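 Inhibition of TGF-beta-driven CAGA-GFP reporter expression in HEPG2 cells is measured by cellular GFP fluorescence after 18 h stimulation with 500 pg/mL recombinant TGF-beta in 1% FBS medium at 37 degrees C.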
# HT1080-NT tox – qHTS for induction of synthetic lethality in tumor cells producing 2HG: qHTS for the HT-1080-NT fibrosarcoma cell line. hit rate 1.6% among 360,000. Potency, µM (highest dose often 46.1 µM), inactives show at the top dose activity, negative = less viability, actives largely listed as cytotoxic. HT-1080-NT fibrosarcoma viability, CellTiter-Glo ATP luminescence, 48 h;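 also: NT is the 2HG producing partner of a matched IDH1 knockdown line; 0% = DMSO-treated cells and -100% = media-only wells without cells; nearly all actives have a fitted effect of over 55% in size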
#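 A 48-hour cytotoxicity screen used HT-1080-NT cells plated 2 hours before compound delivery. ATP-based CellTiter-Glo luminescence measured viability, normalized to DMSO and no-cell controls.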
# ATXN2 expr inh – Primary qHTS for Inhibitors of ATXN expression | HEK-293 ATXN2-luciferase reporter, luminescence, 24 h | hit rate 0.72% among 360,000 | Potency, µM (series often up to 57 µM), for inactives: top-dose activity change, negative = inhibition, hits mostly inhibitors; also: % is scaled to controls: 0 for no effect and ±100 for the full control effect; nearly all actives have a fitted effect of over 55% in size
#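 ATXN2-luciferase reporter cells (luciferase flanked by upstream and downstream ATXN2 gene portions) were treated 24 h at 37 °C with compounds at up to 57 uM. SteadyGlo luminescence gave expression; GF-AFC fluorescence gave viability.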
# HepG2 tox – qHTS for Inhibitors of TGF-b: Cytotox Counterscreen | HepG2 CAGA-GFP viability, ATP luminescence, 18 h | Potency, µM (highest dose often 46.1 µM), inactives show at the highest dose activity change, negative = cytotoxicity, hits mostly cytotoxic | hit rate 0.76% among 410,000
#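 CellTiter-Glo luminescence gave cytotoxicity after 18 hours at 37 degrees C. The cells were HepG2 CAGA-GFP in 1% FBS DMEM, stimulated with 500 pg/mL TGF-beta after compound addition. %Activity was normalised to no-cell wells (complete cell-killing) and DMSO (no toxicity), and curves were fitted and classified.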
# ATXN viability – Viability Counterscreen for Primary qHTS for Inhibitors of ATXN expression; S2 cells (HEK-293 line with an ATXN2-luciferase reporter) viability, CellTiter-Fluor protease fluorescence, 24 h; Potency, µM (doses to about 56.7 µM), hits mostly cytotoxic; hit rate 0.49% among 400,000; also: nearly all actives have a fitted effect of over 40% in size
# * marks the source's active call; other numbers are inactive results; i = inactive; ? = inconclusive; . = no result shown; ! = repeats disagree. Calls follow the shape of the dose curve; as a rule, active = well fitted curve in the direction sought with a large enough effect; inconclusive = small, poorly fitted or top-dose-only effect, or another doubt; inactive = no such curve, though single readings can be large; an effect the other way counts as inactive or inconclusive. Potency is read from the fitted curve at half-maximal effect.
SMILES,HT1080 IDH1KD tx,TGFb SMAD3 inh,HT1080-NT tox,ATXN2 expr inh,HepG2 tox,ATXN viability
Cc1nc(Oc2ccc(F)cc2Cl)c2oc3ccccc3c2n1,.,2%,.,-8%,-2%,i
c1ccc(Cn2sc(=Nc3ccccc3)nc2-c2ccccc2)cc1,.,-3%,.,.,-21%,.
CCc1cc(C(=O)N2CCOc3ccc(CN4CCN(Cc5ccccn5)CC4)cc3C2)no1,.,.,.,.,.,i
COc1ccc(Cl)c(-c2cc(C(=O)Nc3ccc(C)c(NS(C)(=O)=O)c3)[nH]n2)c1,?,23%,-15%,?,-27%,?
Cc1ccc(C)c(N2CCN(C(=O)c3noc4c3CCCCC4)CC2)c1,.,13µM*,.,.,-27%,.
COc1ccc(-c2cc(N)n(S(=O)(=O)c3ccc(C)cc3)n2)c(OC)c1,-3%,-9%,-3%,-7%,-23%,i
CSC1=C(C#N)C(c2ccc(Cl)cc2)C2=C(CC(C)(C)CC2=O)N1 (configuration not stated),8.2µM*,11µM*,-29%,-21%,4%,?
CCN(CC)c1ccc(/C=N/NC(=O)Cc2nnc(NC(=O)Nc3ccccc3)s2)cc1,15µM*,?,21µM*,0%,-157%,i
CCCNC(=O)CNC(=O)c1ccccc1OCC(=O)Nc1ccc(Br)cc1,.,-7%,.,.,2%,.
CC(C)c1nc2ccc(C(=O)NCc3ccc(N(C)C)cc3)cc2o1,.,1%,.,.,-11%,.
O=C1c2cccc3cccc(c23)C(=O)N1CCN1CCN(CC(O)COCc2ccc(Cl)cc2)CC1 (configuration not stated),?,14µM*,21µM*,?,13µM*,?
CS(=O)(=O)c1ccc(-c2cccc3c2OC(CNC(=O)c2ccnc(Cl)c2)C3)cc1 (configuration not stated),.,.,.,.,.,i
O=C(c1cc(COc2cccc3cnccc23)on1)N1CCC(c2ccccc2Cl)C1 (configuration not stated),-21%,20µM*,?,.,-35%,?
Cc1ccc(NC(=O)CSc2nncn3c2cc2sccc23)cc1F,.,?,.,.,-53%,.
COc1cc2nc(Cl)nc(NC3CCN(Cc4ccccc4)CC3)c2cc1OC,-2%,.,0%,.,.,.
Cc1cccc(-n2nc([N+](=O)[O-])c(=NC3CCN(Cc4ccccc4)CC3)n2O)c1,1%,?,-6%,.,16µM*,i
Cc1c(C(=O)N2CCC(C)CC2)oc2ccc3c(c12)C(O)CC1(CCCCC1)O3 (configuration not stated),9.2µM*,?,?,14%,-15%,?
Cc1nc2cc(C(F)(F)F)ccc2n1CCNc1nc(-c2ccc([N+](=O)[O-])c(Cl)c2)cs1,?,16µM*,?,?,-34%,?
COc1cc(=O)n2c(c1C(=O)NCc1ccco1)CCN(Cc1cccc(C)n1)CC2,.,.,.,.,.,i
CC(C)c1ccc(C(C)NC(=S)NC2CCCCC2)cc1 (configuration not stated),-1%,?,-3%,-38%,-17%,i
CCOC(=O)c1sc(N(Cc2ccccc2)C(=O)CCl)nc1C,18µM*,?,?,42%,-173%,i
COc1ccc(OC)c(CN2CCCC(c3nc(C)ncc3-c3ccc(F)cc3)C2)c1 (configuration not stated),.,.,.,.,.,i
CC1(C(=O)Nc2cccc(OC(F)(F)F)c2)Cc2c(-c3cccc(C(F)(F)F)c3)ccnc2O1 (configuration not stated),?,?,?,-9%,-23%,i
O=C[C@H](O)[C@@H](O)[C@H](O[C@H]1O[C@H](CO)[C@@H](O[C@H]2O[C@H](CO)[C@@H](O)[C@H](O)[C@H]2O)[C@H](O)[C@H]1O)[C@H](O)CO,.,.,.,.,.,i
CC1=[N+](C)c2c(ccc3cccnc23)C1(C)C,?,?,?,3µM*,-11%,.
SMILES,HT1080 IDH1KD tx,TGFb SMAD3 inh,HT1080-NT tox,ATXN2 expr inh,HepG2 tox,ATXN viability
O=C(NNC1=Nc2ccccc2SC1)c1ccc(Cl)cc1,?,-6%,?,14µM*,7%,?
CNC[C@H](CC1CCCCC1)NC[C@H](CO)NCCc1cccc(C(F)(F)F)c1,?,?,?,28µM*,-103%,22µM*
COc1ccc(N2C(=S)NC3N2C(=S)NC3(C)c2ccccc2)cc1 (configuration not stated),12µM*,?,16µM*,96%,9%,i
CC(C)(C)n1ncc2c(=O)n(Cc3ccc(C#N)cc3)cnc21,.,-14%,.,.,-29%,.
CCc1cccc(NC(=O)C(Cc2ccccc2)NS(=O)(=O)c2ccc3c(c2)c(=O)n(C)c(=O)n3C)c1 (configuration not stated),.,4.5µM*,.,-32%,-31%,i
O=C(OCc1cc(=O)n2nc(C3CC3)sc2n1)c1ccc(F)cc1,.,-14%,.,16%,-4%,i
O=C(CCCl)Nc1cccc2cccnc12,.,7.1µM*,.,.,-90%,.
Cc1noc(/C=C/c2ccccc2F)c1S(=O)(=O)N1CCC(C(=O)Nc2ccc(C#N)cc2)CC1,.,4.5µM*,.,.,-43%,.
COc1ccc(Cn2cc(F)c(=O)n(C)c2=O)cc1[N+](=O)[O-],1%,37%,2%,-8%,-85%,i
Cc1c(C(=O)OCC(O)=C(C#N)c2nc3ccccc3[nH]2)oc2ccc(Br)cc12,3%,0%,3%,0%,-10%,i
O=C(Nc1nc2cccc(-c3ccc(CN4CCS(=O)(=O)CC4)cc3)n2n1)C1CC1,.,.,.,292%,.,.
CCCN1Cc2cccc(C(=O)Nc3ccccc3C(=O)OC)c2C1=O,.,-25%,.,-29%,-18%,i
CCCN(CCC)CC(O)Cn1cc(/C=C/C(=O)c2ccc(OC)cc2)c2ccccc21 (configuration not stated),.,.,.,.,-101%,.
CCCc1nn2c(=O)cc(COC(=O)c3ccc(NC(=O)c4cccs4)cc3)nc2s1,.,11µM*,.,.,-23%,.
